In PubChem BioAssay (NCI):
Values joined by “and” are separate entries in the source; they are usually repeats but may differ in a detail not shown here. Identical values can stand only once. About 83,000 compounds went through this panel and 20% of them were active in at least one assay; those are over-represented in the sample as a whole.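 Each cell line was grown in a 96-well plate and treated with one concentration of compound for 48 hours. Values below 10 were considered active.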 Active and inactive are the calls of the source.

Assays:
Experiment in all cases: NCI-60 one-dose screen, 48 h (100 = growth as untreated, 0 = no growth, -100 = all killed)
Conditions in all cases: 10 µM unless noted
HCT-15 colon = system: HCT-15 colon
HT29 colon = system: HT29 colon
SNB-75 CNS = system: SNB-75 CNS
SNB-19 CNS = system: SNB-19 CNS
U251 CNS = system: U251 CNS
PC-3 prostate = system: PC-3 prostate
SK-MEL-5 melanoma = system: SK-MEL-5 melanoma
UACC-62 melanoma = system: UACC-62 melanoma
LOX IMVI melanoma = system: LOX IMVI melanoma
SK-MEL-28 melanoma = system: SK-MEL-28 melanoma
SK-MEL-2 melanoma = system: SK-MEL-2 melanoma
EKVX NSCLC = system: EKVX NSCLC
SN12C renal = system: SN12C renal
UO-31 renal = system: UO-31 renal
TK-10 renal = system: TK-10 renal
ACHN renal = system: ACHN renal
CAKI-1 renal = system: CAKI-1 renal
A498 renal = system: A498 renal
CCRF-CEM leukemia = system: CCRF-CEM leukemia
MOLT-4 leukemia = system: MOLT-4 leukemia

Compound | growth (HCT-15 colon) | growth (HT29 colon) | growth (SNB-75 CNS) | growth (SNB-19 CNS) | growth (U251 CNS) | growth (PC-3 prostate) | growth (SK-MEL-5 melanoma) | growth (UACC-62 melanoma) | growth (LOX IMVI melanoma) | growth (SK-MEL-28 melanoma) | growth (SK-MEL-2 melanoma) | growth (EKVX NSCLC) | growth (SN12C renal) | growth (UO-31 renal) | growth (TK-10 renal) | growth (ACHN renal) | growth (CAKI-1 renal) | growth (A498 renal) | growth (CCRF-CEM leukemia) | growth (MOLT-4 leukemia)
COc1ccc(Cn2cc(C(=O)Nc3cccnc3Nc3ccccc3)nn2)cc1 | 94.8% (inactive) | 106% (inactive) | 89.2% (inactive) | 93.3% (inactive) | 99.5% (inactive) | 91% (inactive) | 90.2% (inactive) | 83.2% (inactive) | 92% (inactive) | 113% (inactive) | 107% (inactive) | 92.8% (inactive) | 86.5% (inactive) | 70.9% (inactive) | 95.1% (inactive) | 105% (inactive) | 88.4% (inactive) | 117% (inactive) | 108% (inactive) | 93.5% (inactive)
[2H]C([2H])([2H])Oc1cccc(/C=C/C(=O)/C=C(/C=C/c2cccc(OC([2H])([2H])[2H])c2OC([2H])([2H])[2H])OB(F)F)c1OC([2H])([2H])[2H] | 58.3% (inactive) | 86.3% (inactive) | 55.2% (inactive) | 89.1% (inactive) | 58.8% (inactive) | 74.3% (inactive) | 98.6% (inactive) | 66.6% (inactive) | 54.6% (inactive) | 88.5% (inactive) | 116% (inactive) | 93.6% (inactive) | 74% (inactive) | 51.5% (inactive) | 99.9% (inactive) | 51.5% (inactive) | 58.1% (inactive) | 117% (inactive) | 4.12% (active) | 15.6% (inactive)
O=C(CCCCCCCCC(=O)N/N=C\c1ccccc1O)N/N=C\c1ccccc1O | 22.1% (inactive) | 68.4% (inactive) | 37.5% (inactive) | 24.1% (inactive) | 15.2% (inactive) | 31.5% (inactive) | -59.8% (active) | -7.2% (active) | 10.8% (inactive) | 35.6% (inactive) | 32% (inactive) | 26.3% (inactive) | 21.6% (inactive) | 13.2% (inactive) | 46.4% (inactive) | 14.7% (inactive) | 9.16% (active) | 46.5% (inactive) | 10.8% (inactive) | 15% (inactive)
O=C(/C=C/c1ccc(F)cc1)Nc1ncc(Cc2ccc(F)cc2)s1 | 26.1% (inactive) | 13.7% (inactive) | 23.2% (inactive) | 58.1% (inactive) | 33.6% (inactive) | 31.9% (inactive) | 2.79% (active) | 14.1% (inactive) | 9.96% (active) | 67% (inactive) | 32.3% (inactive) | 32.1% (inactive) | 50.6% (inactive) | 39% (inactive) | 47.2% (inactive) | 32.5% (inactive) | 27.5% (inactive) | 21.8% (inactive) | 34% (inactive) | 30.9% (inactive)
COc1ccc(/C=C/C(=O)c2cc3c(N)c(C(=O)Nc4ccccc4Cl)sc3nc2C)cc1 | 54.2% (inactive) | 39.2% (inactive) | -6.43% (active) | 44.7% (inactive) | 31.7% (inactive) | 59.2% (inactive) | -56.1% (active) | -1.92% (active) | 48.2% (inactive) | 42% (inactive) | 30.6% (inactive) | 66.8% (inactive) | 53.8% (inactive) | -10.2% (active) | 20.4% (inactive) | 10.2% (inactive) | 31.9% (inactive) | 30.9% (inactive) | 58.9% (inactive) | 36.2% (inactive)
COC(=O)c1c2c(c(C)[n+]([O-])c1C)C(=O)C(NCCN1CCOCC1)=CC2=O | 69.1% (inactive) | 27.4% (inactive) | 106% (inactive) | 87.5% (inactive) | 83.6% (inactive) | 75.2% (inactive) | 48.5% (inactive) | 68.4% (inactive) | 57.2% (inactive) | 95.2% (inactive) | 78.2% (inactive) | 65.8% (inactive) | 59% (inactive) | 82.2% (inactive) | 111% (inactive) | 85.5% (inactive) | 73% (inactive) | 129% (inactive) | 80.2% (inactive) | 88.1% (inactive)
Cc1ccc(C(=O)Nc2ccc(CN3CCN(C)CC3)c(C(F)(F)F)c2)cc1C#Cc1cnc(N)cc1C#N | -69.8% (active) | -65.1% (active) | -81.1% (active) | 3.23% (active) | -73.6% (active) | -33.9% (active) | -86.5% (active) | -38.5% (active) | -90.1% (active) | -83.3% (active) | -43% (active) | -36.8% (active) | -52.9% (active) | -55.7% (active) | 14.7% (inactive) | -85.7% (active) | -48% (active) | -37% (active) | -8.11% (active) | -54.7% (active)
CCN(CC)CC(=O)Nc1ccc2ncnc(Nc3ccc(Oc4cccc(F)c4)c(Cl)c3)c2c1 | 17.6% (inactive) | 14.4% (inactive) | 66.4% (inactive) | 72.2% (inactive) | 45.2% (inactive) | 44.7% (inactive) | 58.4% (inactive) | 86.9% (inactive) | -42% (active) | 81.3% (inactive) | 90.9% (inactive) | 42.8% (inactive) | 67.8% (inactive) | 22% (inactive) | 51.9% (inactive) | 41.6% (inactive) | 46.6% (inactive) | 44.2% (inactive) | 46.8% (inactive) | 41.8% (inactive)
COc1cc(C=O)ccc1Oc1ccc([N+](=O)[O-])cc1[N+](=O)[O-] | 108% (inactive) | 108% (inactive) | 93.1% (inactive) | 90.3% (inactive) | 93.2% (inactive) | 94.4% (inactive) | 98.6% (inactive) | 82.3% (inactive) | 82% (inactive) | 107% (inactive) | 96.9% (inactive) | 105% (inactive) | 99.8% (inactive) | 83.3% (inactive) | 106% (inactive) | 106% (inactive) | 107% (inactive) | 95.2% (inactive) | 82.9% (inactive) | 100% (inactive)
C#CCOc1cccc(Nc2ncc3ncn(C4CCN(C(=O)CCl)C4)c3n2)c1 (stereo not given) | 6.97% [6.25 µM] (active) | 23.4% [6.25 µM] (inactive) | 72.6% [6.25 µM] (inactive) | 64.6% [6.25 µM] (inactive) | 43.2% [6.25 µM] (inactive) | 74.9% [6.25 µM] (inactive) | 39.1% [6.25 µM] (inactive) | 44.8% [6.25 µM] (inactive) | -55.1% [6.25 µM] (active) | 78% [6.25 µM] (inactive) | 61.9% [6.25 µM] (inactive) | 91.3% [6.25 µM] (inactive) | 13.2% [6.25 µM] (inactive) | 29.9% [6.25 µM] (inactive) | -34.9% [6.25 µM] (active) | -31.2% [6.25 µM] (active) | 49.3% [6.25 µM] (inactive) | 89.2% [6.25 µM] (inactive) | -16.6% [6.25 µM] (active) | 5.59% [6.25 µM] (active)
COc1ccc(/C=C(\C#N)c2cc3ccccc3[nH]2)cc1 | 14% (inactive) | 8.16% (active) | 18.6% (inactive) | 39.7% (inactive) | 18.7% (inactive) | 51% (inactive) | 22.2% (inactive) | 31.4% (inactive) | 30.3% (inactive) | 49.5% (inactive) | 26.2% (inactive) | 45.3% (inactive) | 42.2% (inactive) | 46.9% (inactive) | 53.6% (inactive) | 56.5% (inactive) | 33.9% (inactive) | 32.1% (inactive) | 13.5% (inactive) | 24.4% (inactive)
CCCN1C(=O)/C(=c2\sc3n(c2=O)NC2C(N=3)N(CC)C(=O)N2CC)c2ccccc21 (stereo not given) | 24.6% (inactive) | 13.5% (inactive) | 12.9% (inactive) | 40.2% (inactive) | 29.9% (inactive) | 42.5% (inactive) | 41.8% (inactive) | 31.8% (inactive) | 38.8% (inactive) | 54.5% (inactive) | 68.6% (inactive) | 55.7% (inactive) | 38.1% (inactive) | 46.7% (inactive) | 86% (inactive) | 47.5% (inactive) | 40.7% (inactive) | 29% (inactive) | 25.1% (inactive) | 38% (inactive)
NS(=O)(=O)OCC1OC(n2cnc3cncnc32)C(O)C1O (stereo not given) | 22% [0.1 µM] (inactive) and 8.65% [0.1 µM] (active) | 13.7% [0.1 µM] (inactive) and 14.3% [0.1 µM] (inactive) | 32.3% [0.1 µM] (inactive) and 40.4% [0.1 µM] (inactive) | -4.22% [0.1 µM] (active) and 0.183% [0.1 µM] (active) | -11.8% [0.1 µM] (active) | 21% [0.1 µM] (inactive) and 17.8% [0.1 µM] (inactive) | 49.4% [0.1 µM] (inactive) | 44.2% [0.1 µM] (inactive) and 42.4% [0.1 µM] (inactive) | 5.02% [0.1 µM] (active) and 5.99% [0.1 µM] (active) | 38.5% [0.1 µM] (inactive) and 37.4% [0.1 µM] (inactive) | 30.5% [0.1 µM] (inactive) and 21.3% [0.1 µM] (inactive) | 69.5% [0.1 µM] (inactive) | -10.2% [0.1 µM] (active) and -29.3% [0.1 µM] (active) | -2.13% [0.1 µM] (active) and 19.4% [0.1 µM] (inactive) | 18.5% [0.1 µM] (inactive) and 13% [0.1 µM] (inactive) | 13.3% [0.1 µM] (inactive) and 14.6% [0.1 µM] (inactive) | -34.9% [0.1 µM] (active) and 8.16% [0.1 µM] (active) | -5.51% [0.1 µM] (active) and -5.14% [0.1 µM] (active) | 11.4% [0.1 µM] (inactive) and -1.11% [0.1 µM] (active) | 0.572% [0.1 µM] (active) and -5.43% [0.1 µM] (active)
